# In PubChem BioAssay (NCI):
# About 83,000 compounds went through this panel and 20% of them were active in at least one assay; those are over-represented in the sample as a whole.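 Each cell line was grown in a 96-well plate and treated with one concentration of compound for 48 hours. Values below 10 were considered active.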 Activity calls are given as the source filed them.
# Tested on: HL-60(TB) leukemia
# Assay: NCI-60 one-dose screen, 48 h (100 = growth as untreated, 0 = no growth, -100 = all killed)
# Settings: 10 µM unless noted
row,SMILES,growth
1,Cc1ccc2oc(=O)cc(C3C(C#N)=C(N)Oc4c3ccc3ccccc43)c2c1 (stereo not given),53.1% (inactive)
2,C=CC(O)CCC (stereo not given),88.3% (inactive)
3,Cc1cccc(NC(=O)c2sc3nc4c(cc3c2N)CCCC4)c1,22.1% (inactive)
4,CC(C)[C@H]1COC(=O)N1[C@@H]1C(=O)N([C@@H](CCC(=O)N2CCN(C3CCCC3)CC2)C(=O)N[C@@H]2CCCc3ccccc32)[C@@H]1/C=C/c1cccc(Cl)c1,5.13% (active)
5,COc1ccc(C(=O)c2sc3nc4c(c(-c5cccnc5)c3c2N)CCCC4)cc1OC,86.6% (inactive)
